PubChem BioAssay (NCI)
This is part of a sample that, as a whole, favours compounds with a hit. Of some 83,000 tested, about 20% had one in any assay.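 Negative percent growth values reflect cell death: -40 means 40% of the cells present at the start died, and -100 means all died.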 Calls of active or inactive are those of the source. How the source made its calls: active means growth percent below 10; inactive means the rest.

How the values were obtained:
Assay in all cases: NCI-60 one-dose screen, 48 h (100 = growth as untreated, 0 = no growth, -100 = all killed)
[1] = system: SK-MEL-2 melanoma; settings: 10 µM unless noted
[2] = system: EKVX NSCLC; settings: 10 µM
[3] = system: SN12C renal; settings: 10 µM unless noted
[4] = system: UO-31 renal; settings: 10 µM unless noted
[5] = system: ACHN renal; settings: 10 µM unless noted
[6] = system: CAKI-1 renal; settings: 10 µM unless noted
[7] = system: CCRF-CEM leukemia; settings: 10 µM
[8] = system: MOLT-4 leukemia; settings: 10 µM unless noted
[9] = system: SR leukemia; settings: 10 µM unless noted
[10] = system: RPMI-8226 leukemia; settings: 10 µM unless noted
[11] = system: OVCAR-8 ovarian; settings: 10 µM unless noted
[12] = system: OVCAR-5 ovarian; settings: 10 µM unless noted
[13] = system: OVCAR-4 ovarian; settings: 10 µM unless noted
[14] = system: IGROV1 ovarian; settings: 10 µM unless noted
[15] = system: OVCAR-3 ovarian; settings: 10 µM unless noted
[16] = system: HS 578T breast; settings: 10 µM unless noted
[17] = system: NCI/ADR-RES ovarian; settings: 10 µM unless noted
[18] = system: TK-10 renal; settings: 10 µM unless noted
[19] = system: A498 renal; settings: 10 µM unless noted
[20] = system: SK-OV-3 ovarian; settings: 10 µM unless noted

Measured: growth

O=C1c2ccccc2CCc2ccccc21
inactive: [1] 102% | [2] 89.4% | [3] 96.7% | [4] 84% | [5] 102% | [6] 90.5% | [7] 91.8% | [8] 111% | [9] 104% | [10] 108% | [11] 99.3% | [12] 93.7% | [13] 104% | [14] 93% | [15] 103% | [16] 105% | [17] 101%

Cc1ccc(S(=O)(=O)N/N=C2\CC3CCC2C3)cc1 (stereo not given)
inactive: [1] 108% | [3] 99.9% | [4] 93.9% | [18] 122% | [5] 94.7% | [6] 101% | [19] 97.7% | [7] 100% | [8] 109% | [9] 103% | [10] 104% | [11] 102% | [12] 98.9% | [13] 115% | [20] 93.9% | [14] 101% | [15] 113% | [16] 115% | [17] 119%

Cc1ccc2c(O)c(O)cc(NC(C)CCCN)c2n1 (stereo not given)
inactive: [1] 75% | [3] 32.2% | [4] 96.8% | [18] 104% | [5] 108% | [6] 87.4% | [19] 81.3% | [7] 39.9% | [9] 89.5% | [10] 75% | [11] 30.7% | [12] 87.4% | [20] 102% | [14] 86.3% | [15] 10.8% | [16] 80.8% | [17] 91.3%
active: [8] 7.64% | [13] 6.99%

O=c1[nH]c(=S)[nH]c(O)c1/C=C1\C=Nc2ccccc21
active: [7] 4.02% | [9] 5.51%
inactive: [1] 128% | [2] 75.1% | [4] 31.1% | [18] 86.9% | [5] 82.5% | [6] 27.3% | [8] 42.4% | [10] 72.2% | [11] 48.6% | [12] 96% | [13] 91.9% | [20] 104% | [14] 40.3% | [15] 33.3% | [16] 71.7% | [17] 87.9%

O=S(=O)(O)c1ccc2c(c1)Sc1cc(S(=O)(=O)O)ccc1O2
inactive: [1] 107% | [3] 95.8% | [4] 97% | [18] 107% | [5] 112% | [6] 105% | [19] 96.6% | [7] 107% | [8] 115% | [9] 107% | [10] 101% | [11] 104% | [12] 92.1% | [13] 110% | [20] 107% | [14] 112% | [15] 122% | [16] 110% | [17] 104%

CC1Cc2cc(F)ccc2-n2cccc21 (stereo not given)
inactive: [1] 104% | [2] 107% | [4] 99.5% | [18] 96.5% | [5] 106% | [6] 101% | [19] 90.7% | [7] 111% | [8] 113% | [9] 114% | [10] 111% | [11] 99.5% | [12] 95% | [20] 101% | [14] 92% | [15] 109% | [17] 107%

CCOC(=O)c1c(C)oc2ncnc(Nc3ccc(C(=O)NCCc4ccccc4)cc3)c12
inactive: [1] 82.5% | [2] 90.4% | [3] 99.4% | [4] 97.4% | [5] 88.7% | [6] 92.6% | [19] 77.6% | [7] 81% | [8] 105% | [10] 84.6% | [11] 76.7% | [12] 110% | [13] 45.5% | [20] 85.6% | [14] 102% | [15] 97.3% | [16] 51.2% | [17] 76.9%

CC(=O)Nc1ccc(C(=O)/C=C/c2ccc(N(C)C)cc2)cc1
inactive: [1] 95.7% | [3] 98.2% | [4] 74.5% | [18] 95.4% | [5] 103% | [6] 97% | [19] 104% | [7] 101% | [8] 99.2% | [9] 96.6% | [10] 102% | [11] 102% | [12] 106% | [13] 109% | [20] 101% | [14] 95.4% | [15] 105% | [16] 101% | [17] 99.3%

O=C(CBr)OCc1ccc([N+](=O)[O-])o1
inactive: [1] 97.9% | [2] 124% | [3] 98.8% | [18] 101% | [5] 89.6% | [6] 53.8% | [19] 117% | [7] 74.1% | [8] 95.6% | [9] 88.1% | [10] 86.3% | [11] 96.9% | [12] 101% | [13] 77.9% | [20] 105% | [14] 10.5% | [15] 104% | [16] 106% | [17] 101%

O=C(NC1CCN(Cc2ccccc2)CC1)c1cc(-c2cccnc2)nc2ccc(Cl)cc12
inactive: [1] 100% | [3] 63.1% | [4] 69.2% | [18] 81.6% | [5] 81.2% | [6] 82.6% | [19] 67.2% | [7] 64% | [8] 58.9% | [9] 23% | [10] 47.3% | [11] 77.5% | [12] 80.5% | [13] 70.5% | [20] 102% | [14] 80.5% | [15] 94.4% | [16] 83.4% | [17] 67%

Oc1ccc(N=Nc2ccc(N=Nc3ccccc3)cc2)cc1
active: [7] 6.69% | [8] 4.57%
inactive: [1] 47.3% | [2] 39.8% | [3] 57.1% | [4] 15.8% | [5] 30.8% | [9] 43.1% | [10] 24.8% | [11] 23.1% | [12] 79.3% | [13] 76% | [20] 42.6% | [14] 53.6% | [15] 18.3% | [16] 91.8% | [17] 43.4%

COc1ccc(C2=NN(C(=O)c3cc(-c4ccc(C)cc4)nc4ccccc34)C(c3cc(-c4ccccc4)nn3-c3ccccc3)C2)cc1 (stereo not given)
inactive: [1] 94.9% | [2] 99.6% | [3] 97.7% | [4] 79.8% | [5] 98.6% | [19] 91% | [7] 81.5% | [8] 84.7% | [9] 89.5% | [10] 78.1% | [11] 93.3% | [12] 102% | [13] 93.3% | [20] 112% | [14] 98.3% | [15] 84.4% | [16] 95.8% | [17] 92.5%

NC(N)=Nc1ccc(/C=C2\C=Cc3ccccc32)cc1
inactive: [1] 85.6% | [2] 75.7% | [3] 79.3% | [4] 49.1% | [5] 67.8% | [6] 64.2% | [19] 47.7% | [7] 49.4% | [8] 37.2% | [11] 71.7% | [12] 80.7% | [13] 77.7% | [20] 78.6% | [14] 51.2% | [15] 72.9% | [16] 81.3% | [17] 80.9%

CCN(CC)CCCNc1c2ccc(Cl)cc2nc2ccc(OC)cc12
active: [1] -3.63% | [4] -69.2% | [18] -4.36% | [5] 1.29% | [6] 4.67% | [19] -62.2% | [7] -10.1% | [8] -20.8% | [9] -30.3% | [10] -21.5% | [11] 4.01% | [12] 3.61% | [13] -35.2% | [20] 3.94% | [14] 6.62% | [15] -11.5% | [17] 0.48%
inactive: [3] 10.7% | [16] 34.1%

Oc1ccc(CN(Cc2ccc(C(F)(F)F)cc2)Cc2ccc(O)c3ncccc23)c2cccnc12
active: [4] 4.59% | [5] 9.38% | [6] 5.6% | [7] 8.17% | [9] 3.48% | [17] 6.89%
inactive: [1] 24.5% | [2] 19% | [18] 14.7% | [19] 41.6% | [8] 10.4% | [10] 11.7% | [11] 11% | [12] 44.5% | [20] 17.8% | [14] 20% | [15] 37.5%

N=C(N)c1ccc(-c2ccc(-c3ccc(F)cc3)s2)cc1
active: [1] -62.1% | [3] -71.2% | [4] -88.4% | [18] -79.9% | [5] -91.8% | [6] -95.1% | [19] -87.8% | [7] -62% | [8] -58.8% | [9] -24.2% | [10] -55.5% | [11] -28.4% | [12] -87.4% | [13] -70.8% | [20] -80% | [14] -69.8% | [15] -92.4% | [16] -59.4% | [17] -77.1%

COc1ccc(/C=C2\CCCC3=C2N=C2SC=NN2C3c2ccc(OC)c(OC)c2)cc1OC (stereo not given)
active: [7] 7.48% | [10] -14.8% | [11] 9.01%
inactive: [1] 109% | [3] 40.7% | [4] 40% | [18] 60.9% | [5] 37.4% | [6] 32.5% | [19] 42.8% | [8] 54.7% | [9] 34.3% | [12] 59.7% | [13] 49.1% | [20] 81.9% | [14] 47.8% | [15] 37.8% | [16] 86.4% | [17] 21.4%
